According to PubChem BioAssay (Tox21):
Values joined by “and” are separate entries in the source; they are usually repeats but may differ in a detail not shown here. Equal values may be shown once. Values without a mark were called inactive. Inconclusive results are not listed. Where a call stands in place of a potency, no number is given. Active and inactive are the calls of the source. Unless noted, calls follow the shape of the dose curve; as a rule, active = well fitted curve in the direction sought with a large enough effect in the repeat runs; inconclusive = weak or mixed curves; inactive = no such curve, though single readings can be large; an effect the other way counts as inactive or inconclusive.

Assays:
[1] = qHTS assay to identify small molecule agonists of the estrogen receptor alpha (ER-alpha) signaling pathway in the presence of an antagonist - cell viability counter screen (AID 1259386);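 also: series mostly up to about 92 µM; cells exposed to compounds for 22 h at 37 °C before the viability read; nearly all actives have a fitted effect of over 30% in size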
Summary of the method: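 Using estrogen-depleted VM7Luc4E2 cells, the 15-concentration compound series was applied together with 10.0nM ICI-182,780 and incubated 22hr at 37C/5% CO2. Cell viability was then scored by CellTiter-Fluor.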

[2] = target: Progesterone receptor (Homo sapiens) (UniProt P06401); experiment: qHTS assay to identify small molecule antagonists of the progesterone receptor (PR) signaling pathway (AID 1346795; active = well fitted inhibition curve with a large enough effect in the signal ratio in the repeat runs, not every such curve was filed as active; the % refers to the signal ratio)
Summary of the method: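 Antagonist mode: compounds tested against 1 nM (final) promegestone stimulation in HEK293T cells expressing PR-UAS-bla reporter, 16 hr at 37C, 5% CO2; beta-lactamase activity detected via B/G FRET substrate after 2 hr at room temperature.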

[3] = qHTS assay to identify small molecule agonists of the progesterone receptor (PR) signaling pathway - cell viability counter screen (AID 1346799; calls by dose curve; also: nearly all actives have a fitted effect of over 45% in size; also: potency is read from the fitted curve at half-maximal effect)
Summary of the method: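 Cells (PR-UAS-bla HEK293T) are plated at 3,000/well in 2% charcoal-stripped FBS medium, rested 6 hr, dosed and incubated 16 hr at 37C. CellTiter-Glo is then added and luminescence measured after 30 min at room temperature.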

[4] = qHTS assay to identify small molecule antagonists of the TGF-beta/Smad signaling pathway - cell viability counter screen (AID 1346824); also: nearly all actives have a fitted effect of over 50% in size
Summary of the method: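 SBE-bla HEK 293T cells were plated overnight at 37 C, then given compounds in DMSO plus TGF-beta1 (added as 0.25 ng/mL solution) for 5 hr. After the bla read, CellTiter-Glo was added to the same wells and luminescence read after 30 min at room temperature.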

[5] = qHTS assay to identify small molecule agonists of the TGF-beta/Smad signaling pathway - cell viability counter screen (AID 1346829); also: top concentration of the series differs between compounds; nearly all actives have a fitted effect of over 45% in size
Summary of the method: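 Tox21 qHTS format: SBE-bla HEK 293T cells treated with DMSO-dissolved compounds for 5 hr; CellTiter-Glo luminescence after 30 min at room temperature.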

[6] = qHTS assay to identify small molecule agonists of the TGF-beta/Smad signaling pathway (AID 1346859; active = well fitted activation curve with a large enough effect in the signal ratio in the repeat runs, not every such curve was filed as active; the % refers to the signal ratio; also: series mostly up to about 77 µM)
Summary of the method: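 Reporter line: HEK 293T with stably integrated SBE-controlled beta-lactamase. Compound exposure lasts 5 hr at 37 C and 5% CO2; substrate loading follows for 2 hr at room temperature, with emission read at 460 and 530 nm.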

[7] = target: Thyrotropin-releasing hormone receptor (Homo sapiens) (UniProt P34981); experiment: qHTS assay to identify small molecule antagonists of the thyrotropin-releasing hormone receptor (TRHR) signaling pathway (AID 1346877; active = well fitted inhibition curve with a large enough effect in the repeat runs, not every such curve was filed as active; also: series mostly up to about 51 µM)
Summary of the method: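 Calcium signal in dye-loaded TRHR/HEK293 cells; compounds added 5 min before TRH (1 nM final); fluorescence monitored 3 min at 1 s steps.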

[8] = target: Thyrotropin-releasing hormone receptor (Homo sapiens) (UniProt P34981); experiment: qHTS assay to identify small molecule agonists of the thyrotropin-releasing hormone receptor (TRHR) signaling pathway (AID 1346891; calls by dose curve;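 also: HEK293 cells expressing TRHR with calcium dye readout; series mostly up to about 58 µM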)
Summary of the method: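 Cells: TRHR-Hek293, seeded and incubated 18 h. Dye loading: 2 h at 37 °C. Compound added from DMSO stock by pin tool. Read-out: kinetic calcium fluorescence over 3 min.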

[9] = Human pregnane X receptor (PXR) small molecule agonists, qHTS cell viability counter screen (AID 1346977); also: nearly all actives have a fitted effect of over 50% in size
Summary of the method: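 Cytotoxicity counter screen run in the same wells as the PXR luciferase assay, using PXR-Luc HepG2 cells in charcoal-stripped serum medium. Viability: CellTiter-Fluor fluorescence after 24hr compound treatment.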

[10] = Caspase-3/7 induction in HepG2 cells by small molecules, qHTS assay (AID 1346978); also: nearly all actives have a fitted effect of over 15% in size
Summary of the method: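 Wild-type HepG2 cells (2,000/well) were settled 5 h at 37 C, 5% CO2, then exposed to compounds in DMSO for 17 h. Caspase-3/7 activity was read by luminescence 30 min after adding Caspase-Glo 3/7 reagent at room temperature.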

[11] = Caspase-3/7 induction in CHO-K1 cells by small molecules, qHTS cell viability counter screen (AID 1346979); also: nearly all actives have a fitted effect of over 35% in size
Summary of the method: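 Cytotoxicity counter screen run in parallel with the caspase-3/7 assay: CHO-K1 cells, 16hr compound treatment at 37C, then CellTiter-Fluor for 1hr before fluorescence reading.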

[12] = Caspase-3/7 induction in CHO-K1 cells by small molecules, qHTS assay (AID 1346980); also: nearly all actives have a fitted effect of over 15% in size
Summary of the method: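 Wild-type cells were seeded at 1,500 per well and settled 5 hr at 37 C, 5% CO2, then exposed to DMSO-dissolved compounds for 17 hr. Caspase-Glo 3/7 reagent was added, and luminescence was read after 30min at room temperature.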

[13] = Caspase-3/7 induction in HepG2 cells by small molecules, qHTS cell viability counter screen (AID 1346981); also: series mostly up to about 92 µM; nearly all actives have a fitted effect of over 30% in size
Summary of the method: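 After a 5-hr attachment period at 37 C and 5% CO2, wild-type HepG2 cells received compounds in DMSO. Sixteen hours later CellTiter-Fluor was dispensed and the fluorescent signal quantified after a further hour.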

[14] = target: Progesterone receptor (Homo sapiens) (UniProt P06401); experiment: qHTS assay to identify small molecule agonists of the progesterone receptor (PR) signaling pathway (AID 1346784; calls by dose curve; also: nearly all actives have a fitted effect of over 30% in size)
Summary of the method: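 Cells (PR-UAS-bla HEK 293T, GripTite) were plated in assay medium containing 2% charcoal-stripped FBS and incubated 6 hr. Test compounds in DMSO were added for 16 hr at 37C. FRET substrate was then loaded for 2 hr at room temperature before fluorescence reading.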

[15] = qHTS assay to identify small molecule antagonists of the progesterone receptor (PR) signaling pathway - cell viability counter screen (AID 1346798); also: nearly all actives have a fitted effect of over 50% in size; also: potency is read from the fitted curve at half-maximal effect
Summary of the method: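 Counter screen for cytotoxicity: viability of PR-UAS-bla HEK293T cells was measured with CellTiter-Glo luminescence following 16 hr compound exposure in the presence of R5020.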

[16] = target: Nuclear receptor subfamily 1 group I member 2 (Homo sapiens) (UniProt O75469); experiment: Human pregnane X receptor (PXR) small molecule agonists, qHTS assay (AID 1346982); also: nearly all actives have a fitted effect of over 35% in size; also: potency is read from the fitted curve at half-maximal effect
Summary of the method: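 Tox21 qHTS; PXR-Luc HepG2; compounds pinned from DMSO; 24 hr, 37 C; ONE-Glo luciferase detection, 30 min room temperature.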

[17] = target: Nuclear receptor subfamily 1 group I member 2 (Rattus norvegicus) (UniProt Q9R1A7); experiment: Rat pregnane X receptor (rPXR) activation by small molecules, qHTS assay (AID 1346983); conditions: rPXR luciferase reporter cells, One-Glo luminescence, 24 h; max activation: hits give high values; also: nearly all actives have a fitted effect of over 20% in size
Summary of the method: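 Cell-based rPXR luciferase reporter assay, 2,000 cells per well, rested 5hr at 37 C before compound addition in DMSO, then 24 hr at 37 C. One-Glo reagent was added and luminescence read after 30 min at room temperature.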

[18] = target: Nuclear receptor subfamily 1 group I member 2 (Homo sapiens) (UniProt O75469); experiment: CYP3A4 induction through human pregnane X receptor (PXR) by small molecules, qHTS assay (AID 1346984); also: nearly all actives have a fitted effect of over 40% in size
Summary of the method: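 Cells (DPX-2; HepG2 with PXR element plus CYP3A4-promoter luciferase) settled 5hr, then were treated 24hr at 37C. A 3hr, 3uM-final Luciferin-IPA step preceded luminescence measurement with One-Glo.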

[19] = target: Nuclear receptor subfamily 1 group I member 2 (Homo sapiens) (UniProt O75469); experiment: Human pregnane X receptor (PXR) activation by small molecules, qHTS assay (AID 1346985); also: nearly all actives have a fitted effect of over 40% in size
Summary of the method: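 DPX-2 cells (HepG2 co-transfected with a PXR response element and a CYP3A4-promoter luciferase construct) were seeded at 2,000 per well, rested 5 hr at 37C, then exposed to DMSO-dissolved compounds for 24 hr. Activation was read as luciferase luminescence.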

Chain of Progesterone receptor (Homo sapiens) (P06401 whole entry, looked up): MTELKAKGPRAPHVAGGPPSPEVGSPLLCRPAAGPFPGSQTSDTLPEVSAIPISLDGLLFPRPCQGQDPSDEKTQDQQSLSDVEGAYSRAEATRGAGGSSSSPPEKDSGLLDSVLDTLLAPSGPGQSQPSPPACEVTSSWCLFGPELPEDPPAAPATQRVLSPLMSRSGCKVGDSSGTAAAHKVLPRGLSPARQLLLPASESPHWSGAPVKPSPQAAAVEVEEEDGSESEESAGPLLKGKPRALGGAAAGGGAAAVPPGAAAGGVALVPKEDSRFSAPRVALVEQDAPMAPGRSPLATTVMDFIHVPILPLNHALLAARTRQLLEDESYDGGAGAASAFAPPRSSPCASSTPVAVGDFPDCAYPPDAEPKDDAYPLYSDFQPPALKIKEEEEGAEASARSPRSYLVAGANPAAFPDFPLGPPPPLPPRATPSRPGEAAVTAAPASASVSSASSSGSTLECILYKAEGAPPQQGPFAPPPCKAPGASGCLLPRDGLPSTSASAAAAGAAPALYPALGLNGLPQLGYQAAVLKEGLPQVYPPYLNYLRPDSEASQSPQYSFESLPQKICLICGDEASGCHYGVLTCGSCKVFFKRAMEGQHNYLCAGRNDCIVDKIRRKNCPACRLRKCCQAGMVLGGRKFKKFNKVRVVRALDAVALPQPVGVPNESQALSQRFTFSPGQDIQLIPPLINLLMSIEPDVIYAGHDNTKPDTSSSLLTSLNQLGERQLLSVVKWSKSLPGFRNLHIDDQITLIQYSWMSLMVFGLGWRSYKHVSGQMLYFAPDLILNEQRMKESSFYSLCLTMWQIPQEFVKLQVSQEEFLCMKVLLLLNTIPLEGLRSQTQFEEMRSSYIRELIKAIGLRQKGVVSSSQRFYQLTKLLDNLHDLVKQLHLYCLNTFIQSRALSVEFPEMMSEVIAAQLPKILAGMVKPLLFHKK
Chain of Nuclear receptor subfamily 1 group I member 2 (Homo sapiens) (O75469 whole entry, looked up): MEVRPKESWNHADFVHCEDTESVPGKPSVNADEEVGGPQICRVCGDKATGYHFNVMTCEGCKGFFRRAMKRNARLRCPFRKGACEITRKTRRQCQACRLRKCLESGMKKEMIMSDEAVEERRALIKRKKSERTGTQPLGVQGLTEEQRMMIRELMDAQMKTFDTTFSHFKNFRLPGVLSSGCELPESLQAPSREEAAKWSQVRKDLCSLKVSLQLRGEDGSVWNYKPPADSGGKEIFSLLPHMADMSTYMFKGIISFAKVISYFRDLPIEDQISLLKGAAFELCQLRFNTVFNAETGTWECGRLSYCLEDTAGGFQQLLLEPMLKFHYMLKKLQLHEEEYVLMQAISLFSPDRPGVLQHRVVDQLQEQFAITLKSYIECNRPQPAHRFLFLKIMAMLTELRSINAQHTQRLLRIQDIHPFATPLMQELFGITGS
Chain of Nuclear receptor subfamily 1 group I member 2 (Rattus norvegicus) (Q9R1A7 whole entry, looked up): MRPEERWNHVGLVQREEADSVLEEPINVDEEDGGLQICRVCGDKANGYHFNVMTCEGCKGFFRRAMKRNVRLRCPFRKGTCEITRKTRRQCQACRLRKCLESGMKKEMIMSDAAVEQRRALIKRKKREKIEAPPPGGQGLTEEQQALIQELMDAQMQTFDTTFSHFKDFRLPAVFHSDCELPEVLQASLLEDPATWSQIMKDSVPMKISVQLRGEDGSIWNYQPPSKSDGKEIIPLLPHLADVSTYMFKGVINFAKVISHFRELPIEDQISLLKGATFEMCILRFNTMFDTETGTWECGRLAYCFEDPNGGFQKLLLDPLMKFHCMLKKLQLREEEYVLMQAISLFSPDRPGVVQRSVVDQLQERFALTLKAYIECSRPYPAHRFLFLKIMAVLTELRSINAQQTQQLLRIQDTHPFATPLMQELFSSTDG
Chain of Thyrotropin-releasing hormone receptor (Homo sapiens) (P34981 whole entry, looked up): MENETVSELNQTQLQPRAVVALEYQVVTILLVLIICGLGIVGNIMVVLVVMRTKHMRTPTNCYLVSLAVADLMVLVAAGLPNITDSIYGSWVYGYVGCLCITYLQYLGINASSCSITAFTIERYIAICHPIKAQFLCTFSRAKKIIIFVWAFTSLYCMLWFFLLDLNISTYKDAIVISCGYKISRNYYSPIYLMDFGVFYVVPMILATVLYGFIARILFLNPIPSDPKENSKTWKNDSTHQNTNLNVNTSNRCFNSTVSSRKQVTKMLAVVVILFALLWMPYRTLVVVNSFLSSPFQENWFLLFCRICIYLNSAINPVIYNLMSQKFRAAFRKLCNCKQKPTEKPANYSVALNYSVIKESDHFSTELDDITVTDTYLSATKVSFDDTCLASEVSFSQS

With `CCCCCCCCCCCl` the outcome [1] was “inactive”, the Potency [2] was “inactive” and the Potency [3] was “inactive”. The outcome [4] was “inactive”, the outcome [5] was “inactive” and the outcome [6] was “inactive”. The outcome [7] was “inactive”, the outcome [8] was “inactive” and the Potency [9] was “inactive”. For the same compound, the outcome [10] was “inactive”, the Potency [11] was “inactive” and the outcome [12] was “inactive”. For the same compound, the outcome [13] was “inactive”.

In the case of `OC/C=C/c1ccccc1`, the outcome [1] is reported as “inactive”, the Potency [14] is reported as “inactive” and the Potency [15] is reported as “inactive”. For the same compound, the Potency [3] was “inactive”, the outcome [4] was “inactive” and the outcome [5] was “inactive”. For the same compound, the outcome [6] was “inactive”, the Potency [9] was “inactive” and the outcome [10] was “inactive”. The Potency [11] was “inactive”, the outcome [12] was “inactive” and the Potency [16] was “inactive”. The max activation [17] was -5.54%, the Potency [18] was “inactive” and the Potency [19] was “inactive”.

For `CCCCOCC(C)OCC(C)O` (centres undefined), the outcome [1] was “inactive”, the Potency [15] was “inactive” and the Potency [3] was “inactive”. The outcome [4] was “inactive”, the outcome [5] was “inactive” and the outcome [6] was “inactive”. The outcome [7] was “inactive”, the outcome [8] was “inactive” and the Potency [9] was “inactive”. For the same compound, the outcome [10] was “inactive”, the Potency [11] was “inactive” and the outcome [12] was “inactive”. The outcome [13] was “inactive” and the Potency [16] was 27.9 µM (active).

With `COc1cc(C(=O)N2CCOCC2)cc(OC)c1OC` the outcome [1] was “inactive”, the Potency [15] was “inactive” and the Potency [3] was “inactive”. For the same compound, the outcome [4] was “inactive”, the outcome [5] was “inactive” and the outcome [6] was “inactive”. The Potency [9] was “inactive”, the outcome [10] was “inactive” and the outcome [12] was “inactive”. The outcome [13] was “inactive”, the Potency [16] was “inactive” and the max activation [17] was -6.89% and 0.152%. For the same compound, the Potency [18] was “inactive” and the Potency [19] was “inactive”.

For `CC(C)(O)c1ccccc1`, the outcome [1] was “inactive”, the Potency [2] was “inactive” and the Potency [15] was 52.2 µM (active). The Potency [3] was 58.6 µM (active), the outcome [4] was “inactive” and the outcome [5] was “inactive”. For the same compound, the outcome [6] was “inactive”, the outcome [7] was “inactive” and the outcome [8] was “inactive”. The Potency [9] was “inactive”, the outcome [10] was “inactive” and the Potency [11] was “inactive”. The outcome [12] was “inactive”, the outcome [13] was “inactive” and the Potency [16] was “inactive”.

In the case of `C/C=C1\C(=O)C[C@H]2[C@@H]3CCC4=CC(=O)CC[C@]4(C)[C@H]3CC[C@]12C`, the outcome [1] is reported as “inactive”, the outcome [4] is reported as “inactive” and the outcome [5] is reported as “inactive”. For the same compound, the Potency [9] was “inactive” and the outcome [12] was “inactive”.

For `Cc1c(C)n(CCN(C)C)c2ccc(C(=O)OCCN(C)C)cc12`, the outcome [1] was “inactive”, the outcome [4] was “inactive” and the outcome [5] was “inactive”. The outcome [6] was “inactive”, the outcome [7] was “inactive” and the outcome [8] was “inactive”. For the same compound, the outcome [10] was “inactive”, the outcome [12] was “inactive” and the Potency [16] was “inactive”. The max activation [17] was 6.74% and the Potency [18] was “inactive”.

With `O=C(O)Cc1cc(I)c(Oc2cc(I)c(O)c(I)c2)c(I)c1` the outcome [1] was “inactive”, the Potency [15] was “inactive” and the outcome [4] was “inactive”. For the same compound, the outcome [5] was “inactive”, the outcome [6] was “inactive” and the outcome [8] was “inactive”. For the same compound, the Potency [9] was “inactive”, the outcome [10] was “inactive” and the outcome [12] was “inactive”. The Potency [16] was 37.8 µM (active).

In the case of `C=C(C)[C@H]1CC=C(C)CC1`, the outcome [1] is reported as “inactive”, the Potency [2] is reported as “inactive” and the Potency [15] is reported as “inactive”. The Potency [3] was “inactive”, the outcome [4] was “inactive” and the outcome [5] was “inactive”. For the same compound, the outcome [6] was “inactive”, the Potency [9] was “inactive” and the outcome [10] was “inactive”. The Potency [11] was “inactive”, the outcome [12] was “inactive” and the outcome [13] was “inactive”.
